Compound activity from PubChem.
Luciferase inh – Photinus pyralis luciferase inhibition | P08659 | purified P. pyralis luciferase, luminescence, biochemical | Potency, µM (doses to about 115 µM), hits mostly inhibitors | actives 2.5% (n = 76,000) | AID 1347043; further: nearly all actives have a fitted effect of over 65% in size
Target sequence (P08659 whole entry, looked up): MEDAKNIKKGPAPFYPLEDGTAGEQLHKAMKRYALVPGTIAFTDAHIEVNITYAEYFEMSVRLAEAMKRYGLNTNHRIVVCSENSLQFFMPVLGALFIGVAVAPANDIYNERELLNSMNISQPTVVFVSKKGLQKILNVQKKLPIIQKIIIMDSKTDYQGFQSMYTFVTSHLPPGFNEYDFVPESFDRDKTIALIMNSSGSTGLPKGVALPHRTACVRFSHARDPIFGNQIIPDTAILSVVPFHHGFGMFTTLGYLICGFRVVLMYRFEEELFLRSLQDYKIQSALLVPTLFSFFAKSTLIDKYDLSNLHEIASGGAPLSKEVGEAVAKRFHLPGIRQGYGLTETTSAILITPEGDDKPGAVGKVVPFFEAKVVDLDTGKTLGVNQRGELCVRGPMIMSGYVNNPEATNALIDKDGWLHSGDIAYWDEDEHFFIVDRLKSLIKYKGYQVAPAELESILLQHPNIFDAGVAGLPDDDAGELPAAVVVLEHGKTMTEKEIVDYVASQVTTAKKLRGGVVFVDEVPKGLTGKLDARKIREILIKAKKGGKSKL
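Purified P. pyralis luciferase (10nM final) in 50mM Tris acetate pH 7.5, 10mM Mg acetate, 0.01% Tween-20, 0.05% BSA with 10uM D-luciferin and 10uM ATP. Compounds titrated qHTS. Luminescence imaged on CCD.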
NPR1 antag – blocks ANP-stimulated signaling of human Npr1 receptor. actives 1.6% (n = 76,000). P16066. HEK293 hNpr1 GloSensor cGMP, ANP-stimulated luminescence. Potency, µM (series often up to 46.3 µM), for the others: top-dose activity change, negative = inhibition, usual class: inhibitors; calls by dose curve; further: nearly all actives have a fitted effect of over 60% in size
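Compound pre-incubated 30 min at room temperature on GloSensor-loaded HEK293 cells stably carrying hNpr1 and the pGS-40F cGMP biosensor. Stimulation uses hNppA at 0.1 nM final; luminescence is taken at baseline and 20 min post-agonist.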
NIH3T3 tox – NIH 3T3 cell cytotoxicity. NIH 3T3 viability, CellTiter-Glo ATP luminescence, 48-72 h. Potency, µM (top dose mostly 96.7 µM), for inactives: at the top dose activity change, negative = cytotoxicity, hits mostly inhibitors. actives 4.3% (n = 94,000); further: nearly all actives have a fitted effect of over 55% in size
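Cells were seeded at 400 per well, treated with pin-transferred compound, and kept 48 or 72 hr at 37 °C before CellTiter-Glo addition and luminescence imaging of cellular ATP.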
HEK cytotox – kills HEK 293 cells; Potency, µM (series often up to 115 µM), inactives show top-dose activity change, negative = cytotoxicity, hits mostly inhibitors; actives 6.6% (n = 94,000); HEK 293 viability, ATP luminescence (CellTiter-Glo), 48-72 h; further: nearly all actives have a fitted effect of over 60% in size
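Viability of HEK 293 cells, plated at 250 cells/well, was judged by cellular ATP after compound treatment for 48 or 72 hr. Luminescence was imaged 10 min after CellTiter-Glo addition at room temperature.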
* hit, by the source's call; i = inactive; ? = inconclusive; . = not tested or not shown; [ ] = dose if it differs, or a comment. Shown are actives, neighbours in structure and some others; about 11% of the full set was active somewhere. Unless noted, the call rests on the fitted dose curve; in most records, active means well fitted curve in the direction sought with a large enough effect; inconclusive means small, poorly fitted or top-dose-only effect, or another doubt; inactive means no such curve, though single readings can be large; an effect the other way counts as inactive or inconclusive. On the % scale 0 is the no-effect control and ±100 the full control effect; potency means the concentration at half of the fitted maximal effect.

SMILES	Luciferase inh	NPR1 antag	NIH3T3 tox	HEK cytotox
Cc1ccccc1S(=O)(=O)N1CCC(CCC(=O)O)CC1	i	-1%	i	-1%
Cc1ccc(-c2cc(N3CCCN(C(=O)c4cccnc4)CC3)n[nH]2)cc1C	i	-2%	0%	-18%
O=C(c1ccc(-c2ccccc2)cc1)N1C[C@@H]2C[C@H](C1)c1ccc(NS(=O)(=O)c3cccc(F)c3)c(=O)n1C2	?	-6%	?	50µM*
CN(C)[S+](=O)([O-])c1ccc2c(c1)OCCN(Cc1ccc(F)cc1F)C2	i	?	?	?
Cc1cccc(N2CCN(c3nccc(-c4ccccn4)n3)CC2)n1	?	0%	-5%	?
O=C(c1ccsc1)N1CCCn2cc(-c3ccccc3)nc21	40µM*	-3%	4%	?
Cc1nc(-c2ccc(F)cc2)n(CC(=O)Nc2ccc(C(C)C)cc2)c(=O)c1CCO	i	-6%	?	?
CC(C)CN(C1CCN(C)CC1)C1CN(C(=O)c2n[nH]c3ccccc23)C1	.	.	-10%	-16%
Cc1cc(N2CCN(Cc3nc(-c4cccc(Cl)c4)no3)CC2)cc(C)n1	i	-12%	22µM*	40µM*
Cc1cc(C)n(CCC(=O)N2CC(Oc3cccc(-c4nc(-c5ccccc5)no4)c3)C2)n1	28µM*	?	40µM*	?
Cc1noc(-c2nnn3c2COC(c2ccc(F)cc2)C3)n1 (centres undefined)	i	-3%	-4%	2%
COc1ncccc1-c1nccc2c(=O)cc(-c3ccncc3)oc12	i	13%[70.6 µM]	28µM*	-25%[172 µM]
O=C(Nc1cnc(-c2ccccc2)nc1)c1ccco1	11µM*	-13%	-3%	-5%
c1ccc(CCCc2noc(-c3ccc(N4CCCNCC4)nc3)n2)cc1	?	4%	?	22µM*
CCCCc1cc(C[C@H]2CNCC[C@H]2CC(=O)NCc2ccccc2)no1	i	?	?	71µM*
N#Cc1cccc(S(=O)(=O)N[C@H]2[C@H](O)[C@H](O)C[C@@H]2c2ccc(C(F)(F)F)cc2)c1	i	1%[70.6 µM]	-5%[138 µM]	-15%[172 µM]
Cn1ccc2cc(-c3ccc4c(n3)c(=O)ncn4CC3CC3)ccc21	45µM*	-11%[70.6 µM]	?	-22%[172 µM]
COc1ccc(CC2CCOC3(CCN(C(=O)c4ccco4)CC3)C2)cc1 (centres undefined)	.	.	?	50µM*
COc1ccc2c(c1)CN(Cc1ccccc1)C(=O)CCN2C(C)=O	.	.	?	-20%
O=C1[C@@H]2C[C@@H](CN2Cc2cnc3ccccc3c2)Oc2ccccc2N1CC1CC1	i	-23%[70.6 µM]	?	50µM*
Cc1nnc(-c2cc(-c3ccc(N4CCOCC4)cc3)ccn2)n1C1CCCCC1	?	2%[70.6 µM]	?	79µM*
CC(C)c1noc(CC2CCN(C(=O)Cc3ccc(F)cc3)CC2)n1	i	-23%	-42%	-19%
COc1ccc(S(=O)(=O)N[C@H]2C[C@@H](c3nc(-c4ccc(C)cc4)no3)N(C)C2)cc1	25µM*	?	?	79µM*
FC(F)(F)c1cccc(C2=NOC3(CCCN(Cc4cccs4)C3)C2)c1 (centres undefined)	i	-9%	35µM*	?
CCN(C)C(=O)C(C)N1CCc2onc(-c3ccc(-c4ccccc4)cc3)c2C1 (centres undefined)	20µM*	?	?	?
SMILES	Luciferase inh	NPR1 antag	NIH3T3 tox	HEK cytotox
O=C(NCCc1ccccc1)C1CCN(c2cc(C(F)(F)F)ncn2)CC1	i	-17%	-15%	-21%
COCCCn1c(=O)c(C(=O)N2CCN(C(=O)Nc3ccccc3)CC2)nc2cccnc21	.	.	1%	-6%
COc1ccc(Cn2c3c(c(=O)n2Cc2ccccc2)CCN(C(=O)c2ccnn2C)C3)cc1	i	-1%	35µM*	3%
CCn1nc(CC(C)C)cc1C(=O)N(C)C1CCCN(C2Cc3ccccc3C2)C1 (centres undefined)	i	0%	?	?
Cc1ccc(-n2nc(C)c([C@H]3C=C[C@@H](OC(=O)Nc4ccc(C(C)C)cc4)C3)c2C)cc1Cl	i	-12%	?	28µM*
CC1=C[C@@H](CN2CCN(c3ncccn3)CC2)[C@H](C(C)C)C[C@H]1Cc1nnc(COc2ccc(F)cc2)o1	i	-25%	40µM*	25µM*
COc1ccc(CC(=O)N2CCN(C(=O)c3nc4cccnc4n(C4CC4)c3=O)CC2)cc1	.	.	-13%	4%
COc1ccc(CN2C(=O)[C@@H]3C[C@@H](CN3CC3CC3)Oc3ccccc32)cc1	i	-30%[70.6 µM]	79µM*	?
COCCCNC(=O)c1cc(-c2cccc(C(F)(F)F)c2)nc2c1cnn2C	.	.	-17%	-4%
O=C(NCCn1ccn2nc(-c3ccc(F)cc3)cc2c1=O)c1ccoc1	?	-13%	?	50µM*
CN1Cc2ccc(NCc3ccccc3)nc2C(C)(C(=O)NC2CCC2)C1 (centres undefined)	i	2%[70.6 µM]	?	?
OCCC#Cc1ccc(CN2CCC(CO)(Cc3ccccc3Cl)CC2)cc1	i	-5%	?	?
Cc1ccc(-c2cccc(CN3CCCC(NC(=O)C4CC4)C3)c2)cc1Cl (centres undefined)	.	.	?	35µM*
CN(C)CCNC(=O)c1ccc(-c2ccc(N3CCCCCC3)nc2)cc1	?	-2%	18µM*	32µM*
CCOc1ccc(NC(=O)C2CCN(C(=O)c3nnn4c3COC(c3ccc(C)cc3)C4)CC2)cc1 (centres undefined)	?	-10%	0%	3%
Cc1nn(-c2ccc(F)cc2)c(Oc2ccc(F)cc2F)c1CCC(=O)N1CCCC1	i	-2%	?	?
CSc1ccc(-c2cccc(CN3CCC(NC(=O)NC4CCCC4)CC3)c2)cc1	.	.	-17%	-9%
O=C(CCc1ccccc1)N1CC(Oc2ccc(-c3nc(-c4ccccc4)no3)cc2)C1	?	?	-18%	?
CCCn1ncc(N2CCC(C(=O)N(CCCOC)Cc3ccc4c(c3)CCCN4CC)CC2)cc1=O	.	.	35µM*	22µM*
COc1ccc(CN2Cc3[nH]nc(-c4ccccc4)c3CC2=O)cc1	i	-1%[70.6 µM]	?	i
CCN1C(=O)CCC2(C(=O)NCCN(C)C3CCCCC3)CCCC=C12 (centres undefined)	i	-3%	?	45µM*
O=C(NCc1ccccn1)c1cn2cc(-c3cccc(C(F)(F)F)c3)sc2n1	.	.	-14%	?
CC(C)CNC(=O)N1CC(Oc2ccccc2-c2nc(-c3ccccc3)no2)C1	?	0%	?	?
c1ccc(C2=NOC3(CCN(Cc4c[nH]c5ccccc45)CC3)C2)cc1	.	.	?	45µM*
C=CCOC(=O)C1=C(C)N=C2SC=C(CC(=O)N3CCCC3)N2C1c1ccc(OC)cc1OC (centres undefined)	i	-17%	-18%	?
